Source: PubChem BioAssay (National Center for Advancing Translational Sciences (NCATS))
Pf growth 96h – inhibits malaria parasite growth, 96 h. P. falciparum luciferase reporter growth, 96 h. Potency, µM (titrated, usually from 28.7 µM), for the others: at the highest dose activity change, negative = inhibition, usual class: inhibitors. 320,000 tested, 6.9% active. AID 504834; further: on the % scale 0 is the no-effect control and ±100 the full control effect
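Plates of compound plus infected erythrocytes (2% hematocrit, 0.05% parasitemia final) incubate 96 hours, 37 C, 5% CO2. Detection reagent added; reduced luminescence from the parasites' luciferase reporter flags inhibition.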
AMA1 RON2 block – AMA1-RON2 (P. falciparum) interaction inhibition; AlphaScreen AMA1-biotinylated RON2 peptide binding; Potency, µM (top dose mostly 58.2 µM), inactives show at the top dose activity change, negative = inhibition, actives largely listed as inhibitors; 360,000 tested, 0.2% active;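 further: 0% = vehicle wells and -100% = peptide control; nearly all actives have a fitted effect of over 45% in size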
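AMA1 (3D7) with his tag at 25 nM final met compounds first, then biotinylated RON2 peptide at 25 nM; detection used donor plus acceptor beads, 10 µg/mL apiece, read by AlphaScreen after 30 min at room temperature.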
Pf growth 48h – P. falciparum growth inhibition at 48 hours (one generation); Potency, µM (doses to about 28.7 µM), for the others: at the top dose activity change, negative = inhibition, actives largely listed as inhibitors; P. falciparum luciferase growth in erythrocytes, 48 h; 310,000 tested, 5.9% active; further: on the % scale 0 is the no-effect control and ±100 the full control effect
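A one-generation exposure of luciferase-tagged malaria parasites in RPMI 1640/Albumax erythrocyte culture, 37 C and 5% CO2. Inhibition is inferred from decreased luminescence after adding detection reagent.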
SARS PLpro yeast – blocks SARS-CoV papain-like protease in a yeast assay. Potency, µM (top dose mostly 32.9 µM), inactives show top-dose activity, positive = growth rescue, actives largely listed as activators. S. cerevisiae expressing SARS-CoV PLpro, growth rescue. AID 485353. 330,000 tested, 0.19% active; calls by dose curve; further: 0% is about no effect; nearly all actives have a fitted effect of over 55% in size
Active calls of the source: *; ? = inconclusive; . = not tested or not shown; [ ] = remark or other dose. Hits are enriched below; roughly 9.4% of the tested compounds scored in any of these assays. Unless noted, the call rests on the fitted dose curve; in most records, active means well fitted curve in the direction sought with a large enough effect; inconclusive means small, poorly fitted or top-dose-only effect, or another doubt; inactive means no such curve, though single readings can be large; an effect the other way counts as inactive or inconclusive. Potency means the concentration at half of the fitted maximal effect.

SMILES	Pf growth 96h	AMA1 RON2 block	Pf growth 48h	SARS PLpro yeast
Cc1ccc(NC(=O)C[n+]2cc(-c3ccccc3)n3c2CCC3)cc1	2.08µM*	1.3%	10.4µM*	0.0%
CCOc1ccc(C2C(C#N)=C(N)Oc3cc(C)n(Cc4ccco4)c(=O)c32)cc1OC (stereo not drawn)	.	-15.7%	?	-0.3%
COc1ccc(-c2c[n+]3c(n2-c2ccccc2)SCC3)cc1	?	10.8%	?	2.2%
CC1=C([N+](=O)[O-])C(c2ccccc2)C2=C(N1)c1ccccc1C2=O (stereo not drawn)	2.94µM*	?	.	-24.8%
COc1ccc(N2C(=O)NC(=O)/C(=C\c3cn(CC(=O)N4CCOCC4)c4ccccc34)C2=O)c(OC)c1	?	-0.4%	12.7%	5.5%
CCOC(=O)C1CCN(CC(O)COc2ccc(S(=O)(=O)N3CCCC3)cc2[N+](=O)[O-])CC1 (stereo not drawn)	?	-16.2%	8.28µM*	-2.1%
COc1ccc(NC(=O)C(c2ccccc2)N(C)C(=O)c2ccc(=O)[nH]c2)cc1 (stereo not drawn)	1.04µM*	7.5%	-0.6%	15.2%
CCn1ncc(C2=NOC(C(=O)NCC(C)C)C2)c1C (stereo not drawn)	.	-9.4%	.	-1.5%
COc1ccccc1CN(C)CC(=O)Nc1ccccc1-c1ccccc1	?	4.2%	?	0.3%
CCCCN(C)C(=O)CSc1nc(NCc2ccc(OC)cc2)c2ccccc2n1	2.33µM*	-4.0%	10.4µM*	5.5%
O=C(Cn1cnc2c(nnn2Cc2ccccc2)c1=O)N1CCN(c2ccccc2)CC1	?	17.7%	-25.7%	1.2%
CCCCCNCc1ccc(Cl)cc1	104.6%	-2.3%	4.7%	1.3%
CCCC(C(=O)NC(C)(C)C)N(CCN1CCOCC1)C(=O)CNS(=O)(=O)c1ccccc1 (stereo not drawn)	-1.9%	-0.6%	1.6%	0.9%
COc1cc(-c2cc(C(=O)Nc3ccc(N4CCOCC4)cc3)c3ccccc3n2)cc(OC)c1OC	5.86µM*	-18.2%	10.4µM*	0.4%
COc1cc(/C=N/NC(=O)c2ccoc2C)cc(OC)c1O	2.62µM*	22.9%	0.2%	0.8%
COc1ccc(/C=C/c2c([N+](=O)[O-])c(=O)n(C)c(=O)n2C)cc1	13.1µM*	-19.8%	?	0.0%
Cc1ccc(N(C)C(=O)n2cnc3ccccc32)cc1	9.28µM*	7.3%	3.7µM*	1.3%
CC(C(=O)NC1=NCCS1)(C(F)(F)F)C(F)(F)F	.	7.3%	-2.3%	0.2%
CCCCCCCOc1ccc(C(=O)Nc2cccnc2)cc1	2.1%	3.5%	39.4%	-6.8%
CC(C)(C)OC(=O)[C@H]1[C@H](c2ccc([N+](=O)[O-])cc2)C2(C(=O)c3ccccc3C2=O)C2c3ccccc3C=NN21 (stereo partly drawn)	1.85µM*	-18.6%	13.1µM*	-14.5%
Oc1oc(-c2ccccc2)nc1/C=N/c1ccccn1	11.7µM*	-5.3%	-28.5%	-0.2%
O=C(Nc1ccncc1)c1cc(-c2ccccn2)nc2ccccc12	?	-5.5%	-12.1%	-1.6%
O=c1c2ccccc2nc(/C=C/c2ccc([N+](=O)[O-])o2)n1CCCO	2.62µM*	1.6%	?	-25.9%
CN(C)c1ccc(/C=C/c2cc[n+](C)c3ccccc23)cc1	?	?	1.04µM*	-6.2%
CCCCC(=O)N(C)c1c(C)nc2ccc(C(=O)N3CCN(C(C)=O)CC3)cn12	.	-3.2%	.	.
SMILES	Pf growth 96h	AMA1 RON2 block	Pf growth 48h	SARS PLpro yeast
CCOC(=O)c1c(-c2ccc(OC)cc2)csc1NC(=O)C1CCCO1 (stereo not drawn)	44.4%	-7.9%	?	-2.3%
COc1cc(NC(=O)CC(C)S(=O)(=O)c2cc3c(cc2C)NC(=O)CO3)cc(OC)c1OC (stereo not drawn)	0.0%	-9.3%	7.4%	1.0%
C=CCn1c(NC(=O)c2ccc(C)cc2)nc2ccccc21	-50.8%	80.0%	?	1.1%
CCOC(=O)CSc1nnc(NC(=O)CN2CCN(C=O)CC2)s1	-2.9%	39.4%	-18.8%	-1.9%
COc1cccc(NC(=O)CCc2ccccc2)c1	139.3%	5.1%	61.6%	2.4%
COc1ccc(-c2cc(C(=O)NCCCN3CCOCC3)on2)cc1OC	?	20.7%	?	7.3%
C[C@H]1COC(=O)[C@@H](Cc2ccc(F)cc2)CC/C=C\C[C@H](CC(=O)NCCO)C(=O)N1	.	0.0%	.	9.8%
CC(NC(=S)Nc1ccccc1Cl)C(c1cccs1)N1CCCC1 (stereo not drawn)	11.7µM*	5.6%	?	-21.7%
CCCN1C(=O)/C(=C/c2ccc(C)s2)SC1=Nc1ccc(OC)cc1	?	-8.9%	-25.6%	10.0%
O=c1[nH]c(=O)n(-c2ccc(F)cc2)c2c1C(C(F)(F)F)(C(F)(F)F)N=C(c1ccc(F)cc1)N2	11.7µM*	17.4%	?	-2.5%
Cc1cc(C)[n+](C)n1CC(O)Cn1c2ccccc2c2ccccc21 (stereo not drawn)	20.9%	-0.2%	0.586µM*	-3.9%
Cc1ccc(S(=O)(=O)N2CCOCC2)cc1NC(=O)CSc1nnc2cc(C)c3ccccc3n12	13.1µM*	-25.7%	5.86µM*	6.0%
Cc1ccc(C)c(Nc2ncccc2C(=O)NCc2cccs2)c1	9.28µM*	-5.0%[2.32 µM]	12.6%	-58.9%
COc1ccc(CN(C)C(=O)c2ccc(COc3ccccc3)cc2)c(OC)c1	?	?	?	-4.4%
S=C(NCCc1ccccc1)N1CCN(C23CC4CC(CC(C4)C2)C3)CC1	88.6%	-18.9%	9.28µM*	-3.2%
CCn1cc(C(=O)N[C@H](C)c2ccccc2)c(=O)c2cc(F)c(N3CCN(C)CC3)cc21	11.7µM*	14.1%	.	-5.4%
CCOc1cc(C(=O)Nc2cc(OC)cc(OC)c2)ccc1OCC(=O)N1CCOCC1	?	1.7%	?	1.5%
COc1cc(CNC(C)c2ccccc2)cc(Br)c1OCc1ccc(F)cc1 (stereo not drawn)	?	20.5%	?	-4.5%
O=C(c1cccc(NS(=O)(=O)c2ccc(F)c(F)c2)c1)N1CCN(C(c2ccccc2)c2ccccc2)CC1	?	10.1%	13.1µM*	-17.9%
COC(C(=O)NNC(=O)Cc1ccc(Cl)cc1)c1ccccc1 (stereo not drawn)	?	96.2%	-8.4%	1.3%
COc1ccc(NC(=O)c2c(NC(=O)CNCC(C)C)sc3c2CCC3)c(OC)c1	-3.6%	56.9%	9.28µM*	-0.6%
C=CC[n+]1c(-c2ccccc2)csc1NC(C)(C)C	14.7µM*	-1.0%	10.4µM*	0.7%
CCc1ccccc1S(=O)(=O)Cc1ccc(C(=O)NCC2CCCO2)o1 (stereo not drawn)	8.7%	5.0%	-9.2%	7.5%
Cc1ccc(C)c(NC(=O)C(CC(=O)O)C2CCCO2)c1 (stereo not drawn)	?	-1.3%	4.6%	0.1%
Cc1sc2nc(CN3CCOCC3)nc(NS(=O)(=O)c3ccccc3)c2c1C	.	10.4%	23.8%	-6.6%
SMILES	Pf growth 96h	AMA1 RON2 block	Pf growth 48h	SARS PLpro yeast
Cc1ccc(-n2cc(C(=O)c3ccc(N4CCN(C)CC4)cc3)nn2)cc1Cl	45.5%	-2.6%	11.9%[1.15 µM]	-0.7%
O=c1oc2c(CN3CCCCCC3)c(O)ccc2cc1-c1nc2ccccc2[nH]1	5.7%	.	2.33µM*	-0.8%
Cc1ccc2c(c1)c1c(n2CC(O)Cn2c(C)nc3ccccc32)/C(=N\O)CCC1 (stereo not drawn)	?	-10.8%	11.7µM*	-26.4%
CC(=O)c1ccccc1NC(=O)COC(=O)/C=C/c1ccc(OC(F)F)cc1	2.6%	1.2%	1.5%	7.2%
CCOC(=O)N1CCN(C(=O)CN2C(=O)CC(C)(C)S(=O)(=O)c3ccccc32)CC1	3.29µM*	6.7%	.	?
CCOC(=O)c1ccccc1OCc1cc(/C=N/n2cnnc2)ccc1OC	?	0.0%	-1.8%	?
